Platelet DG rel: platelet dense granule release activity; 300,000 tested, 0.22% active; human platelet-rich plasma, SFLLRN dense granule ATP release, luminescence; inhibition, %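 (compounds screened at 7.5 µM in platelet-rich plasma)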;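 active means mean replicate score, as percent of positive control, at or above 50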
SKN-1 inh: inhibitors of C. elegans SKN-1; C. elegans VP596 Pgst-4::GFP/RFP ratio, acrylamide-induced, 24 h; inhibition, % at 21.8 µM; 360,000 tested, 0.49% active; AID 624304;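 active means interference check ratio from 0.5 to 1.5 plus GFP to RFP signal ratio inhibition reaching or exceeding a fixed threshold, cut at about 30% in these data, passing the limit was not always enough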
ABCB6 inh 2: inhibitors of human ABC transporter ABCB6. fluorescence ratio to DMSO, % at 10 µM. K562-ABCB6 porphyrin accumulation, flow cytometry, 1 h; stronger effect = lower value. 360,000 tested, 0.19% active;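 active means fluorescence ratio to DMSO below 75%, the collection mean minus 3 SD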;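 further: signal is porphyrin accumulated inside mitochondria; 100% equals median channel fluorescence of DMSO control wells; lower ratio means ABCB6 inhibition with less porphyrin fluorescence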
Target sequence (Q9NP58 whole entry, looked up): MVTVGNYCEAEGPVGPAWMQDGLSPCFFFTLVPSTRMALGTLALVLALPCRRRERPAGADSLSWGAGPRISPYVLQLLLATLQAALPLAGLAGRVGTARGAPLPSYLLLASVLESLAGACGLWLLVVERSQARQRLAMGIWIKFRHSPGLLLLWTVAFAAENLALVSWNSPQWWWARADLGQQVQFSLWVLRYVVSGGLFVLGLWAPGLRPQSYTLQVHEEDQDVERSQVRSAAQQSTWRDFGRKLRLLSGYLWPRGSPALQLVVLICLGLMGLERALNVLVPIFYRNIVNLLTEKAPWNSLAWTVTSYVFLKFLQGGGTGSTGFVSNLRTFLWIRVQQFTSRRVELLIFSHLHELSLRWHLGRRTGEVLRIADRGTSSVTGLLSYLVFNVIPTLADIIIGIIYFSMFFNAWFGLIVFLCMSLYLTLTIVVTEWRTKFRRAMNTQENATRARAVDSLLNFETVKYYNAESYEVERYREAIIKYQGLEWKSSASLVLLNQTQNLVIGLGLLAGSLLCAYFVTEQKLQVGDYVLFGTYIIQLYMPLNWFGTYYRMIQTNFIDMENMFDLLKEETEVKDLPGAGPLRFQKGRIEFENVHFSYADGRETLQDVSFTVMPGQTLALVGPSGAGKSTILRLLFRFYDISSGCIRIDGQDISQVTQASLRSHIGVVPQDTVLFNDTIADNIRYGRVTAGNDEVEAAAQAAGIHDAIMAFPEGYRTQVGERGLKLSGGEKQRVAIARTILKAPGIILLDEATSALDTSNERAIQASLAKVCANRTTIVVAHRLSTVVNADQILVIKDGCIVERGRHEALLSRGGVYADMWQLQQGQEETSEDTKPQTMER
Yeast superoxide: yeast age-related superoxide inhibition as caloric restriction mimetic. S. cerevisiae aged cells, superoxide DHE fluorescence; stronger effect = lower value. superoxide response (% of plate mean), % at 10 µM. 330,000 tested, 0.18% active. AID 2690;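 active means superoxide response under a set limit, about three screen SD below normal, cut at about 65% in these data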;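 further: yeast aged for seven days with compound at 30 °C before DHE staining; 100% = average MFI of all compound-treated wells on the plate with controls excluded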
VLA-4 inh: inhibition in a human VLA-4 binding assay. 330,000 tested, 0.2% active. P13612. inhibition, % (about 7 µM as worked out from the volumes in the protocol). AID 2557. VLA-4 expressing cells, ligand binding flow cytometry; in the data active means inhibition above about 50%
Numbers without * were called inactive; i = inactive; / = no result shown. Most compounds without a hit are left out; they make up all but 1.2% or so of the library.

SMILES	Platelet DG rel	SKN-1 inh	ABCB6 inh 2	Yeast superoxide	VLA-4 inh
CCN1CCN(Cc2nc3c(c(=O)[nH]c(=O)n3C)n2Cc2ccccc2Cl)CC1	65*	-1	95	119	15
Cc1ccsc1C(=O)N1CCC1(C)C(=O)NCCC#N (stereo unspecified)	/	-4	99	/	/
O=[N+]([O-])c1ccc(N2CCCCC2)cc1N1CCOCC1	21	16	104	97	-20
O=C(O)c1ccc(COc2cccc(CO)c2)cc1	75*	16	97	100	3
CC/C(=N\Nc1ccc([N+](=O)[O-])cc1)c1ccccc1	2	35*	101	96	-14
CCc1nc2c(OCCOc3ccc(F)cc3)cccn2c1N(C=O)Cc1ccccc1	/	-24	98	/	/
CCCCn1nnnc1C(c1ccccc1)N1CCN(c2ncc(C(F)(F)F)cc2Cl)CC1 (stereo unspecified)	/	2	100	/	/
CCCCCCOc1ccc(N2C(=O)CC(SC(=NCC)NCC)C2=O)cc1 (stereo unspecified)	-2	-10	94	65*	-1
COc1ccc(NC(=O)C2(C)Cc3c(-c4ccc(N(C)C)cc4)ccnc3O2)cn1 (stereo unspecified)	/	-4	95	/	/
COc1ccc(C2NC(=O)c3n[nH]c(C)c32)c(OC)c1 (stereo unspecified)	62*	-8	104	85	-18
Cn1c(CN2CCN(C(=O)c3ccccc3Cl)CC2)nc2cc([N+](=O)[O-])ccc21	1	4	103	114	10
CC(C)CN(C(=O)CCC(=O)OCc1ccc(Cl)cc1Cl)c1c(N)n(CC(C)C)c(=O)[nH]c1=O	-5	13	96	100	1
COC(=O)[C@]12CCCCC=C1N(CCc1ccc(OC)c(OC)c1)C(=O)[C@H](CC(=O)NCCc1ccccc1OC)C2	/	-4	/	/	/
Cc1ccc(C(=O)Nc2nc(-c3ccc(F)cc3)cs2)o1	-8	36*	98	109	4
CCCCNC(=O)OCC(CC)NC(=O)OC(C)C (stereo unspecified)	6	17	89	101	15
O=C1C=CC(=O)c2c(O)c(N3CCN(CCOCCO)CC3)c(Br)c(O)c21	/	47*	404	/	/
CCOc1ccccc1N1CC(C(=O)Nc2nccs2)CC1=O (stereo unspecified)	52*	-5	98	98	-1
CC(C)(C)NC(=O)C(c1ccnc2ccccc12)n1c(=O)c(-c2ccco2)nc2ccccc21 (stereo unspecified)	/	14	/	/	/
CCOC(=O)Nc1cc2c(cc1[N+](=O)[O-])-c1ccccc1C2=O	/	19	94	/	/
COc1cc2c(cc1OC)-c1cc(NC3CCCCC3)nc(=O)n1CC2	65*	-2	109	92	13
O=C(CCc1ccccc1)NC1CCSC1=O (stereo unspecified)	0	47*	98	112	7
COc1ccc(S(=O)(=O)NCCC(=O)N2CCCN(C)CC2)cc1	/	-1	102	80	1
Cc1[nH]c2ccccc2c1C(=O)/C=C/c1ccccc1	-1	53*	100	104	27
Oc1cccc(Nc2c3ccccc3nc3ccccc23)c1	-20	36*	101	68	-22
COc1ccc(N2C(=O)c3ccccc3NC(=O)C2C(=O)NCC(C)C)cc1 (stereo unspecified)	/	0	/	/	/
SMILES	Platelet DG rel	SKN-1 inh	ABCB6 inh 2	Yeast superoxide	VLA-4 inh
COc1ccc(-c2ccc(/C=C3/C(=N)N4C(C)=CSC4=NC3=O)o2)c([N+](=O)[O-])c1	12	43*	113	102	-9
O=C(Cn1c(=O)oc2ccccc21)Nc1ccc(Cl)cc1	0	19	95	98	27
C[C@@H](C(=O)NCCc1c[nH]c2ccccc12)[C@@H]1C[C@@]1(C)[C@@H](NC(=O)OCc1ccccc1)c1ccccc1	/	-1	74*	96	-4
CCOC(=O)c1ccc(NC(=O)Nc2cccc(C)n2)cc1	-4	6	90	107	3
Cc1cc2cc(CNC(=S)Nc3ccc(OC(F)F)cc3)ccc2n1C	-18	46*	110	105	21
C=CCC1CCCCC1=C(C#N)c1ccccc1 (stereo unspecified)	/	46*	100	/	/
CCC(=O)N1CCCC(C)(C(=O)Nc2ccc3scnc3c2)C1 (stereo unspecified)	/	0	102	/	/
CCCCCNC(=O)C(=O)C1C(=O)Nc2ccccc21 (stereo unspecified)	-11	-7	92	56*	7
CN[C@H]1C[C@H]2c3[nH]c4ccc(-c5ccc(OC)cc5)cc4c3CCN2C(=O)[C@H]1[C@H](C)O	/	8	103	/	/
FC(F)(F)c1cc(-c2ccccc2)nc(NC2CCCC2)n1	0	37*	94	90	39
O=C(NCC(c1cccnc1)N1CCN(c2ccc(F)cc2)CC1)c1ccc2c(c1)OCO2 (stereo unspecified)	-3	42*	104	92	6
CC(C)c1nc(-c2ccc([N+](=O)[O-])cc2)cs1	2	53*	102	100	/
c1csc(-c2nc(-c3ccc(-c4ccon4)s3)no2)c1	9	46*	96	124	-6
Cn1nnnc1SCC(=O)N1CCN(c2cccc(Cl)c2)CC1	8	39*	89	105	-4
CC(=O)Nc1ccc(S(=O)(=O)Nc2nnc(C(C)(C)C)s2)cc1	0	-8	100	95	9
COC(=O)c1ccc(/C=C2\Oc3ccccc3NC2=O)cc1	-10	11	95	98	-2
O=C(NCc1ccc(F)cc1)c1cc(C2CCCN(S(=O)(=O)c3ccccc3)C2)on1 (stereo unspecified)	/	23	103	/	/
c1csc(-c2csc(-c3cccs3)n2)c1	3	93*	95	102	30
CC(C)C[C@H]1CNC(=O)C(=O)N1CC1CCN(CC2CCC(C)CC2)CC1 (stereo partly specified)	/	5	99	/	/
Cc1ccc(-c2nc(SC(C)C(=O)N3CCOCC3)n[nH]2)cc1 (stereo unspecified)	61*	-17	94	114	-12
CCOC(=O)c1c(C)[nH]c(C(=O)COC(=O)c2oc3ccccc3c2C)c1C	1	0	101	109	9
CC(=O)NCc1cn2c(C)csc2n1	83*	-14	99	82	3
O=C(Nc1ncc([N+](=O)[O-])s1)c1ccc2c(c1)OCO2	80*	-5	96	83	-24
CCN(CC)c1ccc(/C=C2\C(=O)c3ccc(C(=O)O)cc3C2=O)cc1	/	36*	248	114	i
Cc1ccccc1-c1cc2nc(Oc3cccc4ccccc34)n(C)c(=O)c2s1	/	11	99	/	/
SMILES	Platelet DG rel	SKN-1 inh	ABCB6 inh 2	Yeast superoxide	VLA-4 inh
CCN1C(=O)/C(=C/C=C2/SCCN2C)SC1=S	14	27*	93	101	-14
COC(=O)c1nc(-c2ccccc2)oc1N(C)C	2	32*	98	91	3
CN(C)S(=O)(=O)c1ccc(-c2csc(N/N=C/c3ccco3)n2)cc1	2	3	91	104	0
Nc1cc([N+](=O)[O-])ccc1Nc1ccc(O)cc1	17	19	98	63*	11
O=C(O)c1ccc(-c2noc(-c3ccccc3F)n2)cc1	69*	6	98	/	/
c1ccc(SCc2cc(-c3ccccc3)no2)cc1	6	55*	100	97	0
COc1ccc(CNC(=O)c2cc(S(=O)(=O)N3CCOCC3)cn2C)cc1	-28	-2	99	99	27
O=C(C=C=Nc1ccccc1)C(=O)N=C=Cc1ccccc1	53*	-3	98	98	29

Compound activity (PubChem BioAssay)
